CIT2-GFP yeast: modulators of CIT2-GFP expression in yeast, primary screen, S. cerevisiae, GFP fusion, multiplex flow cytometry, MLPCN library | AID 2029, 2009 | GFP response vs DMSO, % at 10 µM | S. cerevisiae CIT2-GFP strain, 3 h; 100 means same as DMSO wells | hit rate 0.065% among 320,000;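 active = GFP response relative to DMSO above a set limit, near the screen mean plus 3 SD, cut at about 150% in these data; inconclusive = Fewer than 70 cells measured for a yeast strain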;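 note: ratio of well median GFP fluorescence to mean of DMSO wells on the plate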
Pemphigus Ab inh: inhibitors of pemphigus antibody binding to DSG3, primary screen, biochemical, bead-based, flow cytometry, scFv-GFP | Desmoglein-3 (Homo sapiens), P32926 | DSG3-coupled beads, scFv-anti-DSG3-GFP binding; stronger effect = lower value | binding (percent of control), % at 10 µM | hit rate 0.48% among 310,000;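 active = binding more than 3 SD below its plate's average and above zero; inconclusive = below that plate limit but binding exactly zero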
MEP2-GFP yeast: modulators of MEP2-GFP levels in yeast, primary screen, S. cerevisiae, multiplex flow cytometry, MLPCN library | hit rate 0.51% among 330,000 | GFP response vs DMSO, % at 10 µM | S. cerevisiae MEP2-GFP strain, 3 h; 100% = DMSO control level;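 active = GFP response versus DMSO above a set limit, roughly screen mean plus 3 SD, cut at about 180% in these data; inconclusive = fewer than 70 cells counted for a yeast strain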;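 note: median GFP fluorescence of the barcode-gated MEP2-GFP cells per well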
LAP4 TOR yeast: modulators of LAP4-GFP expression in yeast, primary screen, S. cerevisiae, multiplex flow cytometry, MLPCN library; hit rate 0.34% among 320,000; AID 2023, 2009; 3 h; median GFP as percent of DMSO wells; GFP response vs DMSO, % at 10 µM;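 active = GFP response vs DMSO above a set limit, about the screen mean plus 3 SD, cut at about 150% in these data; inconclusive = under 70 cell events counted for the yeast strain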
RPL19A TOR yeast: RPL19A-GFP expression modulators in yeast, primary screen, cell-based, S. cerevisiae, multiplex flow cytometry, MLPCN; AID 2025, 2009; hit rate 0.3% among 330,000; S. cerevisiae RPL19A-GFP strain, 3 h; stronger effect = lower value; percent response vs DMSO, % at 10 µM;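 active = percent response vs DMSO below 50%; inconclusive = fewer than 70 events counted for the yeast strain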;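 note: median channel GFP fluorescence of the barcoded RPL19A-GFP strain; ratio of sample median GFP to plate DMSO average so 100% = DMSO; lower means less RPL19A-GFP as with rapamycin TOR inhibition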
AGP1-GFP MLPCN: modulators of AGP1-GFP expression in yeast TOR pathway, primary screen, cell-based, multiplex flow cytometry, S. cerevisiae, MLPCN library; 3 h; GFP as percent of DMSO wells; GFP response vs DMSO, % at 10 µM; hit rate 0.02% among 320,000;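 active = GFP response relative to DMSO above a set limit, near screen average plus 3 SD, cut at about 150% in these data; inconclusive = fewer than 70 cells counted for the yeast strain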;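 note: median GFP channel fluorescence of the gated AGP1 strain per well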
An asterisk follows results filed as active; ? = inconclusive; nt = no result given; [ ] = remark or other dose. Compounds with a hit are over-represented: about 1.2% of the library has one in this group of screens.

SMILES	CIT2-GFP yeast	Pemphigus Ab inh	MEP2-GFP yeast	LAP4 TOR yeast	RPL19A TOR yeast	AGP1-GFP MLPCN
O=[N+]([O-])c1cc(Cl)c(O)c2ncccc12	nt	99.9	nt	nt	nt	nt
COc1ccc(NC(=O)Cn2nnc(C(=O)NCc3ccccc3)c2N)cc1Cl	88.0	89.0*	99.3	92.5	97.7	88.1
O=C(O)c1ccc2ccc3ccccc3c2c1	110.3	107.0	205.3*	139.3	91.0	103.6
COc1cc([N+](=O)[O-])cc(/C=N/NC(=O)Cn2nc(C)cc2C)c1O	100.6	98.3	102.8	101.9	104.6	103.6
O=C(CNC(=O)c1ccccc1)NCC(O)c1ccc([N+](=O)[O-])cc1 (configuration not stated)	111.7	nt	108.3	97.4	101.5	98.7
Cc1ccc(-n2nc(C)c3c(C)c(CCC(=O)O)c(C)nc32)cc1C	84.7	90.7	99.7	124.1	98.9	84.3
CCCCN(C(=O)CCOc1ccc(OCC)cc1)c1c(N)n(Cc2ccccc2)c(=O)[nH]c1=O	nt	99.7	nt	nt	nt	nt
CSc1ccc(C#N)cc1NC(=O)c1cccnc1Cl	?	93.0	335.9*[may fluoresce violet]	97.9	44.8*[may fluoresce violet]	?
O=C(O)c1cccc2cc(-c3ccccc3)oc(=O)c12	99.1	96.4	95.2	90.8	98.0	101.6
COc1ccccc1-c1coc2c(CN3CCN(C)CC3)c(O)ccc2c1=O	97.5	nt	99.8	100.9	101.3	103.5
CC(=O)c1ccc(NC(=O)Cn2cnc(S(=O)(=O)N3CCCC3)c2)cc1	129.0	nt	110.6	95.3	111.4	108.8
COCCN(C(=O)CCC(=O)Nc1cccnc1)C(C(=O)NC1CCCCC1)c1ccccc1 (configuration not stated)	108.4	82.2*	111.0	98.5	97.9	82.8
O=S(=O)(c1ccc(F)cc1)N1CCN(CC2CC3C=CC2C3)CC1 (configuration not stated)	?	87.6	207.3*[may fluoresce violet]	90.0	55.4	20.3
COc1ccccc1/C=C/C(=O)OC(C)CN1CCCCC1 (configuration not stated)	107.5	89.4*	104.6	79.1	99.8	94.8
COc1ccc(OCC(=O)N/N=C/c2cccn2-c2cccc(C(=O)O)c2)cc1	nt	112.8	nt	nt	nt	nt
Cc1[nH]c(C)c(S(=O)(=O)NCc2ccc(F)cc2)c1C(=O)N1CCCC1	?	nt	437.7*[may fluoresce violet]	120.3	47.1*[may fluoresce violet]	?
Cc1ccc(NC(=O)CCC(=O)c2ccccc2)cc1	nt	71.0*	nt	nt	nt	nt
CNS(=O)(=O)c1ccc(CCC(=O)N2CCOCC2)cc1	102.7	113.8	103.2	90.2	100.1	95.8
Cc1cc(=O)oc(C)c1C(=O)OCC(=O)c1ccc(Cl)c(Cl)c1	96.9	82.4*	102.6	95.6	97.9	100.8
O=C1CC(C(=O)Nc2ccc(Cl)cc2)n2ncnc2N1 (configuration not stated)	104.7	-8.7*	98.6	108.7	98.7	105.6
O=C(Nc1cccc(F)c1)Nc1ccnn1C1CCN(C(=O)CCN2CCCO2)CC1	113.0	0.6*	102.5	81.7	104.9	97.5
O=C(Nc1cc(S(=O)(=O)N2CCOCC2)ccc1Cl)c1cc([N+](=O)[O-])ccc1Cl	98.9	116.7	103.8	102.2	96.4	101.5
NNC(=O)c1[nH]c(-c2ccccc2)cc1-c1ccccc1	102.3	102.3	110.4	93.8	100.5	96.0
O=C(O)C(c1ccccc1)C1CCCCC1O (configuration not stated)	nt	92.8	nt	nt	nt	nt
CN(C(=O)c1cccc(NC(=O)Cc2ccc(NC(=O)C3CCCN(C(=O)CCc4ccccc4)C3)cc2)c1)C1CCCCC1 (configuration not stated)	nt	98.5	nt	nt	nt	nt
CC(C)Cn1c(SCC(=O)Nc2ccc3[nH]c(=O)[nH]c3c2)nc2ccccc2c1=O	110.6	98.7	109.8	106.9	105.0	110.9

Screens: PubChem, NMMLSC
